Inconclusive results are not listed. Activity calls are given as the source filed them. Unless noted, calls follow the shape of the dose curve; as a rule, active = well fitted curve in the direction sought with a large enough effect in the repeat runs; inconclusive = weak or mixed curves; inactive = no such curve, though single readings can be large; an effect the other way counts as inactive or inconclusive.

Test [1] is described as follows: qHTS assay to identify small molecule antagonists of the glucocorticoid receptor (GR) signaling pathway - cell viability counter screen (AID 720693). Also: nearly all actives have a fitted effect of over 55% in size. Background: In qHTS, concentration-response curves come from the screen itself.
Test [2] is described as follows: qHTS assay for identifying genotoxic compounds that show differential cytotoxicity against isogenic chicken DT40 cell lines with known DNA damage response pathways - Rad54/Ku70 mutant cell line (AID 743015). Also: nearly all actives have a fitted effect of over 60% in size. Also: potency is read from the fitted curve at half-maximal effect.
Test [3] can be described thus: qHTS assay to identify small molecule antagonists of the androgen receptor (AR) signaling pathway - cell viability counter screen (AID 743033; also: nearly all actives have a fitted effect of over 45% in size; also: potency is read from the fitted curve at half-maximal effect).
Test [4] deals with Androgen receptor (Homo sapiens) (UniProt P10275). The test is described as follows: qHTS assay to identify small molecule agonists of the androgen receptor (AR) signaling pathway using the MDA cell line (AID 743040; also: nearly all actives have a fitted effect of over 20% in size; also: potency is read from the fitted curve at half-maximal effect). The gist of the method:
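Agonist activity is measured as luciferase luminescence in human MDA-kb2 cells whose MMTV reporter responds to both AR and GR. Compounds in DMSO incubate 16 h at 37C, 0% CO2, and ONE-Glo is read after 30 min.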

A short description of test [5]: qHTS assay to identify small molecule antagonists of the androgen receptor (AR) signaling pathway using the MDA cell line - cell viability counter screen (AID 743041; also: nearly all actives have a fitted effect of over 45% in size; also: potency is read from the fitted curve at half-maximal effect). The gist of the method:
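qHTS viability read-out; MDA-kb2 AR-luc; R1881-stimulated; 16 h exposure at 37C, 0% CO2; CellTiter-Fluor, 30 min; fluorescence intensity.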

Test [6] concerns the target Androgen receptor (Homo sapiens) (UniProt P10275). The test is described as follows: qHTS assay to identify small molecule antagonists of the androgen receptor (AR) signaling pathway using the MDA cell line (AID 743042; also: nearly all actives have a fitted effect of over 55% in size). A digest of the protocol: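 MDA-kb2 cells (human breast carcinoma, stably carrying an MMTV-luciferase reporter responsive to AR and GR) were plated at 3,000 cells/well and preincubated 5 hr at 37C, then given compound plus R1881 agonist for 16 h. ONE-Glo luminescence was read.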

Test [7] in a line: qHTS assay for identifying genotoxic compounds that show differential cytotoxicity against isogenic chicken DT40 cell lines with known DNA damage response pathways - Rev3 mutant cell line (AID 743014). Also: nearly all actives have a fitted effect of over 55% in size. Also: potency is read from the fitted curve at half-maximal effect.
Test [8] addresses Androgen receptor (Homo sapiens) (UniProt P10275). The test is described as follows: qHTS assay to identify small molecule antagonists of the androgen receptor (AR) signaling pathway (AID 743035; active = well fitted inhibition curve with a large enough effect in the signal ratio in the repeat runs, not every such curve was filed as active; the % refers to the signal ratio; also: potency is read from the fitted curve at half-maximal effect). A digest of the protocol:
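Steps: seed AR-UAS-bla GripTite HEK293 cells, incubate 4 h at 37C; pin in test compound, then add agonist R1881; incubate 16 h at 37C; add LiveBLAzer B/G FRET substrate, 2 h at room temperature; read fluorescence.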

Test [9] shares this target. The test is described as follows: qHTS assay to identify small molecule agonists of the androgen receptor (AR) signaling pathway (AID 743036; active = well fitted activation curve with a large enough effect in the signal ratio in the repeat runs, with a control signal flat, not every such curve was filed as active; the % refers to the signal ratio; also: potency is read from the fitted curve at half-maximal effect). The gist of the method: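 AR-bla HEK293 cells, 2,000/well; 4 h preincubation 37C/5% CO2; compound (DMSO) 16 h at 37C; LiveBLAzer B/G FRET substrate 2 h RT; fluorescence intensity read-out.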
Test [10] can be described thus: qHTS assay for identifying genotoxic compounds that show differential cytotoxicity against isogenic chicken DT40 cell lines with known DNA damage response pathways - wild type cell line (AID 743012). Also: potency is read from the fitted curve at half-maximal effect; nearly all actives have a fitted effect of over 60% in size. A digest of the protocol: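 Cytotoxicity in repair-proficient parental chicken DT40 cells serves as the comparator for Rad54/Ku70- and Rev3-deficient lines. Cells were exposed to compounds for 40 h at 37 C/5% CO2, and ATP-based luminescence (CellTiter-Glo) measured viability.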

Sequence of Androgen receptor (Homo sapiens) (P10275 whole entry, looked up): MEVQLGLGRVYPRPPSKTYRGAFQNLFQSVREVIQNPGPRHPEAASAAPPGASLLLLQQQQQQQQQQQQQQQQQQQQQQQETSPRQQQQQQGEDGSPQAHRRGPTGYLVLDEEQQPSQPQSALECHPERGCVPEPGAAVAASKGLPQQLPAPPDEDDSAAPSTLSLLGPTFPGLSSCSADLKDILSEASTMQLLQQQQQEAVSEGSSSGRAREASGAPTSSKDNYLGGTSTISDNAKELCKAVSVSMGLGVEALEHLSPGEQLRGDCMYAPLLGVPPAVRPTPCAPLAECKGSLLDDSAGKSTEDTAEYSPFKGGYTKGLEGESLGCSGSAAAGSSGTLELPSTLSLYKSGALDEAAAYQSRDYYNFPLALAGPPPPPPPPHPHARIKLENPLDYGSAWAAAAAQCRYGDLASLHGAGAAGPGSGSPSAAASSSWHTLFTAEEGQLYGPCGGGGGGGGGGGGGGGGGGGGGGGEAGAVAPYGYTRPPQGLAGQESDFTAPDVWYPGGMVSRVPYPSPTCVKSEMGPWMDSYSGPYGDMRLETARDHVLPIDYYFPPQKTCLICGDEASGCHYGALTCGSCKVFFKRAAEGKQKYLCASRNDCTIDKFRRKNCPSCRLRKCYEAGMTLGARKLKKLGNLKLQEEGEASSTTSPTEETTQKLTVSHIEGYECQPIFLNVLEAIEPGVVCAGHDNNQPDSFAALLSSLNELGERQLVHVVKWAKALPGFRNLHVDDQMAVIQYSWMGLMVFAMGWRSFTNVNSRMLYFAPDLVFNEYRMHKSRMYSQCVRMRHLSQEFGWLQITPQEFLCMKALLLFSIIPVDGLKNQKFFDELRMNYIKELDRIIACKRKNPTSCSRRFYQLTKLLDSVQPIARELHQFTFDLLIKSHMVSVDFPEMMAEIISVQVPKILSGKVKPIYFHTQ

Turning to `O=C(Nc1ccc(O)cc1)c1ccccc1O`, the Potency result in test [1], in [2], in [3], in test [4], in test [5] and in test [6] was “inactive” in each case.
In the case of `O=c1[nH]cnc2[nH]cc(CN3CCCCC3)c12`, the Potency entry in [1] and in [2] was “inactive” in each case.
For the molecule `O=C(O)c1c(Cl)c(Cl)c(Cl)c(Cl)c1-c1c2cc(I)c(=O)c(I)c-2oc2c(I)c(O)c(I)cc12`, the Potency entry in [1], in test [7], in test [3], in test [8], in test [9] and in [6] was “inactive” throughout. The Potency in test [4] was 13.3 µM (active); in test [5], 24.8 µM (active).
`CNC(=O)[C@H](Cc1c[nH]c2ccccc12)NC(=O)[C@@H](CC(=O)NO)CC(C)C`: the Potency result in [1], in test [3] and in test [5] was “inactive” in each case. In addition, the Potency in test [2] was 33.5 µM (active).
As for `C=C1CC2C3CCC4=CC(=O)C=C[C@]4(C)[C@@]3(F)[C@@H](O)C[C@]2(C)[C@@]1(O)C(=O)COC(C)=O` (stereo not given in full), the Potency result in test [1], in test [2], in [3] and in test [5] was “inactive” each time.
For the molecule `CCOC(=O)c1cc(-c2ccccc2)nc2ccc(C)cc12`, the Potency result in test [1], in test [3], in test [8], in [4], in test [5] and in test [6] was “inactive” throughout.
For the molecule `Cc1cc(/C=C/c2ccc3cc(N(C)C)ccc3[n+]2C)c(C)n1-c1ccccc1`, in test [1], the Potency entry is “inactive”. Further, the Potency in [3] is 4.56 µM (active); in test [5], 2.66 µM (active).
For `O=C(COc1ccc(Cl)cc1)OCCNC12CC3CC(CC(C3)C1)C2` the same measures were “inactive”, “inactive” and “inactive”.
`COc1ccc(-c2noc(CC(=O)O)c2-c2ccc(OC)cc2)cc1`: the Potency result in test [1], in test [2], in test [3], in test [5] and in test [6] was “inactive” throughout.
On to `COc1ccc2c(c1)OC(C)(C)C(c1ccccc1)C2c1ccc(OCCN2CCCC2)cc1` (stereo not given), for which the Potency in [10] was 3.76 µM (active); in test [7], 5.31 µM (active); in test [2], 5.96 µM (active).
For `CC(O)[C@H]1CC[C@H]2[C@@H]3CC[C@@H]4C[C@@H](O)CC[C@]4(C)[C@H]3CC[C@]12C` (stereo not given in full), the Potency result in test [1], in test [3] and in test [5] was “inactive” throughout.
With `NCCC[C@H](N)C(=O)O`, the Potency result in test [1], in [3] and in [5] was “inactive” in each case.
In the case of `O=C(OCc1ccccc1)c1cccnc1`, the Potency result in [1] and in [5] was “inactive” each time. In [2], the Potency was 6.68 µM (active).
Consider `CC(C)[C@@H](C)/C=C/[C@@H](C)[C@H]1CC[C@H]2/C(=C/C=C3\C[C@@H](O)CC[C@@H]3C)CCC[C@]12C`, for which the Potency entry in [1], in test [3] and in test [5] was “inactive” in each case.
With `CCC(c1ccccc1)c1noc(CCN(CC)CC)n1` (stereo not given), the Potency entry in [1], in test [3], in test [8], in test [5] and in [6] was “inactive” in each case.
Consider `O=C(CCCCCCCCCCCCC1CCCC1)Nc1ccc(S(=O)(=O)c2ccc(NC(=O)CCCCCCCCCCCCC3CCCC3)cc2)cc1`, for which the Potency result in [1], in test [2], in [3] and in [5] was “inactive” throughout.
As for `C=CCNC1=C2C[C@@H](C)C[C@H](OC)[C@H](O)[C@@H](C)/C=C(\C)[C@H](OC(N)=O)[C@@H](OC)/C=C\C=C(/C)C(=O)NC(=CC1=O)C2=O`, the Potency in test [10] is 0.335 µM (active); in test [7] it was 0.473 µM (active); in test [2], 0.376 µM (active).
`CC(C)c1nc(N(C)S(C)(=O)=O)nc(-c2ccc(F)cc2)c1/C=C/C(O)CC(O)CC(=O)O` (stereo not given): the Potency result in test [1], in test [3] and in test [5] was “inactive” each time.
Take `CCC(=O)Oc1ccc2c(c1)CC[C@@H]1[C@@H]2CC[C@]2(C)[C@@H](OC(=O)CC)CC[C@@H]12`: the Potency entry in [1] and in test [5] was “inactive” in each case. In addition, the Potency in test [9] was 2.39 µM (active); in test [4] it was 1.19 µM (active).
In the case of `C[C@@H]1C[C@H]2C3C[C@H](F)C4=CC(=O)C=CC4(C)[C@@]3(F)[C@@H](O)CC2(C)[C@@]1(O)C(=O)COC(=O)C(C)(C)C` (stereo not given in full), the Potency entry in test [1], in test [8], in test [5] and in [6] was “inactive” each time. The Potency in test [9] is 0.0601 µM (active); in test [4], 0.0047 µM (active).
With `CCc1ccc2c(c1)N(CC(C)CN(C)C)c1ccccc1S2` (stereo not given), the Potency in test [10] was 6.68 µM (active); in test [7], 5.31 µM (active); in test [2], 8.41 µM (active).
As to `CN1CCc2c(c3ccccc3n2Cc2ccccc2)C1`, the Potency entry in test [1] and in [5] was “inactive” throughout.
In the case of `C=C[C@]1(C)C[C@@H](OC(=O)CO)[C@]2(C)[C@H](C)CC[C@]3(CCC(=O)[C@H]32)[C@@H](C)[C@@H]1O`, the Potency result in test [1], in test [3] and in [5] was “inactive” throughout.
`CC(=O)O[C@]1(C(C)=O)CC[C@H]2[C@@H]3CCC4=CC(=O)CC[C@]4(C)[C@@]3(F)[C@@H](O)C[C@@]21C`: the Potency result in [1], in test [2], in test [9], in [5] and in test [6] was “inactive” throughout. Further, the Potency was 8.49 µM (active) in test [8] and 0.0531 µM (active) in [4].
Take `O=C(O)CO.[NH2-].[NH2-].[Pt+2]`: the Potency result in test [1], in [2], in [3] and in test [5] was “inactive” throughout.
Take `CCCCC(=O)N(Cc1ccc(-c2ccccc2-c2nn[nH]n2)cc1)[C@@H](C(=O)O)C(C)C`: the Potency result in [1], in test [2] and in test [5] was “inactive” throughout.
Regarding `CC(Oc1ccccc1)C(=O)N[C@@H]1C(=O)N2[C@@H]1SC(C)(C)[C@@H]2C(=O)O` (stereo not given in full), the Potency entry in test [1], in test [2] and in test [5] was “inactive” in each case.
For the molecule `COc1ccc(C(=O)Nc2ccccc2CCC2CCCCN2C)cc1` (stereo not given), the Potency result in test [1], in test [2] and in [5] was “inactive” in each case.
As for `CCN(CC)CCOC(=O)c1cccnc1`, the Potency entry in test [1], in test [2], in test [3] and in [5] was “inactive” throughout.
As to `CC(C)(CO)[C@@H](O)C(=O)NCCC(=O)NCCSSCCNC(=O)CCNC(=O)[C@H](O)C(C)(C)CO`, the Potency result in test [1] and in test [5] was “inactive” in each case.

These data come from PubChem BioAssay (Tox21).
